Screening results deposited in PubChem BioAssay by National Center for Advancing Translational Sciences (NCATS).
Pf growth 96h: inhibits malaria parasite growth, 96 h; P. falciparum luciferase reporter growth, 96 h; actives 6.9% (n = 320,000); Potency, µM (highest dose often 28.7 µM), without a hit: at the top dose activity change, negative = inhibition, most hits filed as inhibitors; further: potency means the concentration at half of the fitted maximal effect; on the % scale 0 is the no-effect control and ±100 the full control effect
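Infected RBCs, 2% Hct / 0.05% parasitemia final; luciferase-reporter P. falciparum; cpd 96 h, 37 C, 5% CO2; luciferase detection reagent; luminescence.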
Pf growth 48h: inhibits P. falciparum growth in the first generation, 48 h. P. falciparum luciferase growth in erythrocytes, 48 h. Potency, µM (top dose mostly 28.7 µM), without a hit: at the highest dose activity change, negative = inhibition, hits mostly inhibitors. actives 5.9% (n = 310,000). AID 504832; further: potency means the concentration at half of the fitted maximal effect; on the % scale 0 is the no-effect control and ±100 the full control effect
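Read-out is firefly luciferase luminescence from an integrated reporter in P. falciparum, so falling signal marks reduced parasite growth. Infected erythrocytes were at 2% hematocrit and 0.1% parasitemia (final) in Albumax-supplemented RPMI 1640.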
Shiga toxin inh: inhibitors of Shiga toxin in Vero cells; actives 9.2% (n = 290,000); inhibition, % at 38.7 µM; AID 2315; Vero cells, Shiga toxin protein synthesis inhibition reporter; in the data active means inhibition mostly above about 28%, no sharp cut-off; inactive means mostly below about 43%; further: 0% is about no effect
CHX counter: affects cycloheximide protein synthesis inhibition readout, counter-screen; cell reporter, cycloheximide protein synthesis inhibition counterscreen; actives 12% (n = 300,000); max response, %; in the data active means max response mostly above about 13%, no sharp cut-off; inactive means mostly below about 14%; further: read at 38.3 µM for the half of the compounds with a filed dose; 0% is about no effect
Active calls of the source: *; i = inactive; ? = inconclusive; · = no result given; [ ] = dose if it differs, or a comment. The list is not random: actives were taken first. Their share in the collection is about 21%. Unless noted, the call rests on the fitted dose curve; in most records, active means well fitted inhibition curve with a large enough effect; inconclusive means small, poorly fitted or top-dose-only effect, or another doubt; inactive means no such curve, though single readings can be large or run the other way.

SMILES | Pf growth 96h | Pf growth 48h | Shiga toxin inh | CHX counter
COc1ccc(N2CCN(C(=O)CNC(=O)c3cccs3)CC2)cc1 | 12% | 18% | -4 | 1
COc1cc2cc(C(=O)N3CCOCC3)cc(-c3ccc(C)cc3)c2cc1OC | 8.3µM* | ? | -14 | -3
CCOc1cc(/C=C2\CCn3c2nc2cc(Cl)ccc2c3=O)ccc1O | 0% | -3% | -4 | -3
COc1ccc(N2CCN(C(=O)CCc3ccc(S(=O)(=O)NC(C)(C)C)cc3)CC2)cc1 | ? | ? | -5 | 0
O=C(COC(=O)c1ccc(O)cc1O)Nc1ncc(Cl)cc1Cl | 3% | -6% | · | ·
COc1ccc(N(C(=O)CCl)C(C(=O)NCCc2ccccc2)c2cccs2)cc1 (stereo not drawn) | 103% | 15µM* | -15 | 2
CN(C)c1ccc(NC(=S)NCC2CCCO2)cc1 (stereo not drawn) | 155% | 78% | 39* | 42*
CCN(CC)S(=O)(=O)c1ccc(C)c(NC(=S)N2CCN(Cc3ccc4c(c3)OCO4)CC2)c1 | -5% | -1% | -5 | 3
NC(=O)Nc1ccccc1C(=O)N1CCC(O)(c2ccc(Cl)cc2)CC1 | -29% | 14% | -7 | -4
CN(C)S(=O)(=O)c1ccc2c(c1)nc(CCC(=O)Nc1ccc3c(c1)OCO3)n2C | ? | ? | 48* | 9.6*
CCOc1ccc(Br)cc1S(=O)(=O)NCCN1CCCC1 | -2% | · | 7 | -1
O=C(c1ccccc1)C1Oc2ccccc2C2CC(c3cccs3)=NN12 (stereo not drawn) | 22% | ? | 32 | -8
CCC(=O)Nc1c(C(=O)Nc2cccc(OC)c2)oc2ccccc12 | 54% | 117% | 37 | 18*
COc1ccccc1CCNC(=O)C(=O)NCC1OCCN1S(=O)(=O)c1cccs1 (stereo not drawn) | ? | -16% | 25* | 34*
COc1ccc(-c2oc3c(OC)c(OC)c(OC)c(O)c3c(=O)c2OC)cc1OC | 3.3µM* | ? | -15 | -3
Cc1cc(C)c2[nH]c(=O)c(C(c3nnnn3C(C)(C)C)N(Cc3ccco3)CC3CCCO3)cc2c1 (stereo not drawn) | 1.9µM* | · | -4 | 10
COC(=O)C1=CNC=C(C(=O)OC)C1c1ccccc1Cl | 10% | -25% | -13 | -2
CC1=NN(/C(=N\c2nnc(C)s2)Nc2ccccc2)[C@H](c2cccc3ccccc23)S1 | 9.3µM* | 6.6µM* | 7 | 7
N=C1c2c(cc(=O)n3c2[nH]c2ccccc23)CN1CCN1CCOCC1 | ? | ? | 18 | 9
COc1cc2nc(CN3CCN(C(c4ccccc4)c4ccccc4)CC3)[nH]c(=O)c2cc1OC | ? | ? | 2 | -2
Cc1ccc(C)c(N2CCN(C(=O)c3ccc(Cl)c(NC4=NC5CS(=O)(=O)CC5S4)c3)CC2)c1 (stereo not drawn) | ? | ? | 20 | -3
O=C(Nc1ccc(Cl)c([N+](=O)[O-])c1)c1ccc(NCCCN2CCOCC2)c([N+](=O)[O-])c1 | ? | 15µM* | -5 | 7
COc1ccc(C(=O)OC(C)CN2CCN(C)CC2)cc1 (stereo not drawn) | ? | 20% | 36 | 12*
CC(O)CNc1ncnc2cc(-c3ccc(F)cc3)sc12 (stereo not drawn) | -14% | 41% | 79* | 15*
COc1cc(/C=N/N=C(N)N)ccc1OCc1ccc(Cl)cc1 | -3% | ? | 76 | 40*
SMILES | Pf growth 96h | Pf growth 48h | Shiga toxin inh | CHX counter
CC(C)CCN(C(=O)c1cn2ccccc2n1)c1c(N)n(Cc2ccccc2)c(=O)[nH]c1=O | 1% | -18% | · | ·
CCNc1nc(NCC)nc(N/N=C/c2ccc(O)c(O)c2)n1 | ? | -177% | -14 | 2
CC(=O)c1ccc(-c2cc(C3C4C=CCC(C)C4C(=O)N3Cc3ccccc3)ccc2F)cc1 (stereo not drawn) | · | · | -5 | 1
CC(C)C(=O)Nc1c2c(nn1-c1ccc(F)cc1)CS(=O)(=O)C2 | 47% | 0% | -4 | -5
COc1ccc(CCN(Cc2ccccn2)C(=S)Nc2ccccc2F)cc1OC | 56% | -24% | -8 | 0
CCC1CCCCN1c1nc(-c2ccncc2)nc2ccccc12 (stereo not drawn) | 3% | · | -20 | -5
Cc1c(CCOC(=O)C23CC4CC(CC(C4)C2)C3)sc[n+]1CC#N | ? | ? | -9 | 10
Cc1[nH]n(-c2ccccc2)c(=O)c1/C=C1\C=NN=C1c1ccccc1 | 21% | 17% | 98* | 67*
COc1cccc(C(=O)Nc2ccc(NC(=O)C3CCCCC3C(=O)O)cc2)c1 (stereo not drawn) | -20% | -4% | 21 | 39*
COc1cc(/C=N/Nc2ccccc2C(F)(F)F)ccc1O | ? | 19% | 69* | 33*
S=C(NCCc1ccccc1)N1CCN(C(=S)NCCc2ccccc2)CC1 | 18% | -13% | · | ·
Brc1ccc(-c2cn3cccnc3n2)cc1 | · | 81% | 75* | 35*
CN(C)C(=O)C(=O)c1cccn1-c1cccc(Cl)c1C#N | 19% | 2% | 18 | -1
O=C(CSCc1ccc([N+](=O)[O-])cc1)NC1CC1 | 13µM* | -3% | 10 | -4
O=C(Nc1nnc(SCc2ccc(F)cc2)s1)c1cccnc1Cl | -13% | 43% | 14 | 18*
OCCC1CN(Cc2ccc3nsnc3c2)CCN1CCc1ccccc1 (stereo not drawn) | 12µM* | -5% | -7 | -2
O=C(Cn1nc(-c2ccccc2)c2ccccc2c1=O)NN1CCOCC1 | 0% | 15µM* | -6 | -3
OCCSc1nnc(Nc2ccccc2)s1 | ? | -19% | 87* | 38*
Cc1ccc(-c2noc(-c3ccno3)n2)cc1 | 31% | 41% | 82* | 49*
CC1(C)C2CC=C(/C=N/NC(=S)NCCc3ccccc3)C1C2 (stereo not drawn) | 1.5µM* | ? | 29 | 17*
Cc1nc2sccn2c1-c1csc(NCc2ccccc2)n1 | 74% | 13µM* | 29 | 14
COc1ccc(Cc2nc3ccc(C(=O)N(C)CC4COCCO4)cc3o2)cc1 (stereo not drawn) | 16% | ? | 72* | 39*
CC(NC(=O)CN1C(=O)NC2(CCCCCC2)C1=O)c1ccccc1 (stereo not drawn) | -28% | ? | · | ·
COC(=O)c1ccccc1NC(=O)Nc1cc(C(C)(C)C)on1 | -12% | 25% | 34 | 40*
C#CCN(CC=C)C(=O)c1ccc2nc(C3CCCCC3)oc2c1 | ? | 1% | 57 | 19*
SMILES | Pf growth 96h | Pf growth 48h | Shiga toxin inh | CHX counter
COc1ccc(NC(=O)C2CC(=O)OC2c2ccccc2)cc1 (stereo not drawn) | 9.3µM* | -6% | -2 | -1
CN(Cc1ncc[nH]1)C(=O)c1cc(COc2c(F)cccc2F)on1 | 28% | 32% | 14 | 1
C/C(=N\NC(=O)c1cc(-c2ccncc2)nc2ccccc12)c1ccc(OC(F)F)cc1 | 3.3µM* | -27% | -5 | -4
NC(=O)/C(=C/c1ccco1)NC(=O)/C=C/c1ccccc1 | ? | -3% | -4 | 2
CCOC(=O)c1sc(=NC(=O)c2ccc(S(=O)(=O)N3CC(C)OC(C)C3)cc2)n(C)c1C (stereo not drawn) | ? | ? | -24 | 0
CCc1nnc(NC(=O)c2nc(S(=O)(=O)Cc3cccc(C)c3)ncc2Cl)s1 | 35% | -4% | 74* | 58*
Oc1ccc(Br)cc1Cn1nnc2ccccc21 | -7% | ? | -10 | -2
COc1ccccc1C(=O)NNC(=O)C(=O)N1CCCCC1 | ? | 11% | 20 | 14
O=C(NCCC1=CCCCC1)C1CCN(S(=O)(=O)c2cccc3nsnc23)CC1 | 1.9µM* | ? | -7 | -3
O=C(CN(Cc1ccc(F)cc1)C(=O)c1csnn1)NC1CCCC1 | 2% | -2% | -3 | -3
